In all, about 41,000 compounds went through this assay and about 190 (0.46%) were called active. This excerpt belongs to a sample that is enriched for actives. A number with no mark means an inactive call.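 Rule for the calls: active = viability at or below the median of all test compounds minus 3 SD, in both replicates if run twice (cut at about 45% in these data); inconclusive = duplicate replicates that disagree with each other; inactive = viability above that cutoff in every replicate.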
Assay: SK-BR-3 proliferation inhibitors, primary screen, cell-based, human, 24 h (AID 847);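 note: 100% = median untreated cell wells and 0% = median positive control drug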
Conditions: SK-BR-3 viability, CellTiter-Glo ATP luminescence, at 10 µM, hits give low values
In the case of `CCOc1cc(/C=N/O)cc(Br)c1OC`, the viability is reported as 90.1%. Compound `O=C(OC(C(=O)NC1CCCC1)c1ccc(F)cc1)c1ccno1` (stereo not drawn) has a viability of 107%. In the case of `COCCNC(=O)c1ccccc1-c1nc(-c2ccccc2Cl)no1`, the viability is reported as 94.6%. In the case of `CSCCC(Nc1nc2ccccc2s1)C(=O)O` (stereo not drawn), the viability is reported as 81.1%. `CC(=O)CCS(=O)(=O)c1ccc(C)c(C)c1` showed a viability of 73.8%. With `Cc1ccn2cc(C(=O)NC3CCN(Cc4ccccc4)CC3)nc2c1` the viability was 81%. Compound `O=C(NC(c1ccccc1)c1ccccc1)N1CCN(CCO)CC1` has a viability of 93%. `CC(c1ccccc1)n1c(NCCCn2ccnc2)nc2c1c(=O)[nH]c(=O)n2C` (stereo not drawn) gave a viability of 62.8%. Work on `O=c1[nH]c(-c2ccccc2)c(-c2ccccc2)[nH]1` yielded a viability of 96.3%. `O=C(Oc1ccccc1)c1ccc2nccnc2c1` showed a viability of 80.4%. Work on `O=C(c1cccc(C(=O)N2CCc3ccccc32)n1)N1CCc2ccccc21` yielded a viability of 101%. With `Cc1ccc2[nH]c(=O)c(COC(=O)c3ccccn3)cc2c1` the viability was 100%. Compound `OC(COc1ccccc1)Cn1cc(Br)cn1` (stereo not drawn) has a viability of 74.7%. For `Cc1cc(NC(=O)CCC2COc3ccccc3O2)no1` (stereo not drawn), the viability was 94.5%. Compound `O=C(Cn1c(=O)sc2ccccc21)Nc1ccc2c(c1)OCCO2` has a viability of 78.4%. Compound `COc1ccc(C2CC(c3ccc(C)cc3)Nc3nc(N)nn32)cc1` (stereo not drawn) has a viability of 102%. Work on `Cc1ccc2nc(NC3=NCN(CCc4ccccc4)CN3)nc(C)c2c1` yielded a viability of 95.4%. Compound `Cc1ccc2c(c1)c1ncn(CCC3=CCCCC3)c(=O)c1n2C` has a viability of 85.3%. Work on `O.O.O.O=S(=O)([O-])OC[C@H]1O[C@@H](O[C@]2(COS(=O)(=O)[O-])O[C@H](OS(=O)(=O)[O-])[C@@H](OS(=O)(=O)[O-])[C@@H]2OS(=O)(=O)[O-])[C@H](OS(=O)(=O)[O-])[C@@H](OS(=O)(=O)[O-])[C@@H]1OS(=O)(=O)[O-].[Al]` yielded a viability of 89.7%. Compound `COc1ccc(S(=O)(=O)N2CCOCC2)cc1C(=O)Nc1nc2ccccc2s1` has a viability of 87.8%. With `COc1cc(C(=O)Nc2nccs2)cc(OC)c1OC` the viability was 98.8%. `O=C(CSc1ncccn1)NCCc1ccccc1` gave a viability of 89.6%. For `CCc1nc2oc3ccccc3c(=O)c2c(=O)n1Cc1ccc(OC)cc1`, the viability was 84.3%. With `CCCOC(=O)C1=C(C)NC2=C(C(=O)C(C(=O)OC)C(C)C2)C1c1ccc(N(C)C)cc1` (stereo not drawn) the viability was 89%. Work on `CC(C)=C(NC(=O)c1ccco1)C(=O)NCCc1nc2ccccc2[nH]1` yielded a viability of 122%. For `C=CCNc1nnc(C)c2ccccc12`, the viability was 94.2%. For `O=S(=O)(O)c1nc2ccccc2n1Cc1ccc(Cl)cc1Cl`, the viability was 98.8%. With `Cc1cc(C)c2cc(CN(Cc3cccs3)Cc3nnnn3CC3CCCO3)c(=O)[nH]c2c1` (stereo not drawn) the viability was 83.1%. Work on `CCN(CC)C(=O)CSc1nnc(-c2cnccn2)n1-c1ccc(C)cc1` yielded a viability of 112%. For `CC(=O)N1CCC(C(=O)Nc2nc(-c3ccccc3)ns2)CC1`, the viability was 96.3%. `O=C(COC(=O)c1ccc2c(c1)OCCO2)NCc1ccccc1` gave a viability of 91.5%. `COC(=O)Nc1c(C)n(C)n(-c2ccccc2)c1=O` showed a viability of 104%. Compound `COc1ccc(N2CC(C)Cn3c2nc2c3c(=O)n(Cc3ccccc3F)c(=O)n2C)c(OC)c1` (stereo not drawn) has a viability of 89.5%. Compound `CCS(=O)(=O)n1nc(-c2ccc(OC)cc2)nc1SC` has a viability of 101%. For `CC(C)C(c1nnnn1CCc1ccccc1)N1CCN(C(=O)c2ccco2)CC1` (stereo not drawn), the viability was 102%. Compound `CCCc1nnc(NC(=O)c2cc(OC)cc(OC)c2)s1` has a viability of 81.5%. Work on `CCCC(NS(=O)(=O)c1ccc(OC)cc1)C(=O)O` (stereo not drawn) yielded a viability of 97.5%. `O=C(Nc1c(C(=O)N2CCCCC2)cnn1-c1ccccc1)c1ccco1` gave a viability of 81.5%. `c1ccc(-c2nnc(SCc3nc4ccccc4[nH]3)o2)cc1` gave a viability of 70.7%. Compound `COc1ccccc1N1CCN(C(=O)c2ccc(S(=O)(=O)N3CCCCC3)cc2)CC1` has a viability of 123%. In the case of `CCOC(=O)Cn1c(SC)nc2sc3c(c2c1=O)CC(C)(C)OC3`, the viability is reported as 93.7%. In the case of `c1ccc2c(NCC3CCCO3)nc(-c3ccncc3)nc2c1` (stereo not drawn), the viability is reported as 101%. Work on `O=C(Nc1cccc(C(=O)N2CCCC2)c1)c1ccccc1` yielded a viability of 91.4%.

Source: PubChem BioAssay AID847 (SRMLSC, 2007)
